Test results: PubChem BioAssay AID1835 (Johns Hopkins Ion Channel Center, 2009)
Among all 2,400 compounds or so, about 750 (31%) were called active.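 The calls were made as follows: active = median signal gain over dofetilide-blocked control wells reaching their mean plus 3 SD, so readout 1 at least 0; inactive = the rest.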 Some of the results follow.

Target: Voltage-gated inwardly rectifying potassium channel KCNH2 (Homo sapiens) (UniProt Q12809)
Test: modulators restoring hERG flux under dofetilide – cell-based, thallium flux, duplicate retest, dofetilide IC70, confirmation (AID 1835)
Conditions: hERG cell line, FluxOR thallium flux, dofetilide-blocked; at 10 µM; stronger effect = higher value

Chain of Voltage-gated inwardly rectifying potassium channel KCNH2 (Homo sapiens) (Q12809 whole entry, looked up): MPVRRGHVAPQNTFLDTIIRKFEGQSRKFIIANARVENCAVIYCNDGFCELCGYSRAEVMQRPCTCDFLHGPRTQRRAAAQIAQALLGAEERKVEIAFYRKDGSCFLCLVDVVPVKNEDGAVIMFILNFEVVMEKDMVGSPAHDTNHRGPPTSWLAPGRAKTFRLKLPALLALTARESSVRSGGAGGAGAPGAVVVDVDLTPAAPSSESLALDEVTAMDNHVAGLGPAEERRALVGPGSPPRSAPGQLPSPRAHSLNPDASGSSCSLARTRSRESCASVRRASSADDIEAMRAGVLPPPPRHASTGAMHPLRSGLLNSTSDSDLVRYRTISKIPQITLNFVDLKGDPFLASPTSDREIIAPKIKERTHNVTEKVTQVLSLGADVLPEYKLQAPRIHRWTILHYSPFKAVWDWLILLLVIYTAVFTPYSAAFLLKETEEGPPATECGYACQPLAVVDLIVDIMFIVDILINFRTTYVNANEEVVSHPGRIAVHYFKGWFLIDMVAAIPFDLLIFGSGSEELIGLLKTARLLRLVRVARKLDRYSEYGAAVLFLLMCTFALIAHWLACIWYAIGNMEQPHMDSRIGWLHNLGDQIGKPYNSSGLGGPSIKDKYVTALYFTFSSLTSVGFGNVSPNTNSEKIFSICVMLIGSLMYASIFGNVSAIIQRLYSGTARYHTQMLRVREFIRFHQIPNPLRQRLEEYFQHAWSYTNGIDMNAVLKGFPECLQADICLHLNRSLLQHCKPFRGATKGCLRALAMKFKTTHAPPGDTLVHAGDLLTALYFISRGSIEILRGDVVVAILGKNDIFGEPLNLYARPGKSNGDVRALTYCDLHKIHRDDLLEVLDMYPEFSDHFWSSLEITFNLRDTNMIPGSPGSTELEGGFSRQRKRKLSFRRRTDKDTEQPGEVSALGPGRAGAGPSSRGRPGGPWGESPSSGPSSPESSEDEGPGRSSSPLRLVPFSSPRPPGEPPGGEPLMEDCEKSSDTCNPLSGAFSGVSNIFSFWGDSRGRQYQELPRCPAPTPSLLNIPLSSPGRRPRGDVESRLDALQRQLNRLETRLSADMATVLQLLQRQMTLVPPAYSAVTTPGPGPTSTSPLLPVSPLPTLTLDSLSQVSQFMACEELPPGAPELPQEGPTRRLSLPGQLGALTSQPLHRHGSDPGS

Row | SMILES | activity increase over dofetilide control, less the hit threshold
1 | O=C(NC(=S)Nc1nc2ccc(F)cc2s1)c1ccco1 | 65% (active)
2 | CC(=O)c1c(C)[nH]c(-c2ccccc2)nc1=S | -4% (inactive)
3 | Nc1nc2n(n1)C(=O)CC(c1ccc(Cl)cc1)N2 (stereo not drawn) | -10% (inactive)
4 | COc1ccc2c(c1)O[C@@H](c1cccc(C(F)(F)F)c1)[C@H](OC(=O)NCCc1ccc(OC)c(OC)c1)C2=O | 3% (active)
5 | CC1=C(C#N)C(Nc2cc(C)ccn2)(C(F)(F)F)C(=O)N1 (stereo not drawn) | -10% (inactive)
6 | COc1ccc(Cl)cc1C(=O)NNC(=S)NC(=O)/C=C/c1ccco1 | -4% (inactive)
7 | Oc1c(Cl)cc(Cl)cc1C=Nc1ccc(Br)cc1 | 8% (active)
8 | Cc1cccc(C)c1NC(=S)NC(=O)c1ccc(Br)o1 | 73% (active)
9 | COCC(=O)Nc1cc(C)cn(Cc2c(F)cccc2Cl)c1=O | -5% (inactive)
10 | Cc1oc2ccc(OCc3ccc(Cl)cc3)cc2c1C(=O)O | -7% (inactive)
11 | CCNC(=S)N/N=C1\C(=O)c2cccc3cccc1c23 | 9% (active)
12 | O=C(COC(=O)/C=C/c1ccc2c(c1)OCO2)NC1CC1 | -20% (inactive)
13 | O=C(Nn1cnnc1)c1ccncc1 | -14% (inactive)
14 | O=C(N/N=C/c1ccc(Sc2ccccn2)o1)c1cc2ccccc2cc1O | 7% (active)
15 | Cc1ccccc1NC1=C/C(=N\S(=O)(=O)c2ccc(C(=O)O)cc2)c2ccccc2C1=O | -6% (inactive)
16 | CC(C)(C)SCCNC(=O)CN1C(=O)c2ccccc2S1(=O)=O | -4% (inactive)
17 | CCCN1CCN(CCCNC(=O)Cn2nc(C)n3c(cc4cc(OC)ccc43)c2=O)CC1 | -13% (inactive)
18 | Cc1ccccc1-n1c(SCC(=O)N(C)C2CCS(=O)(=O)C2)nnc1-c1ccncc1 (stereo not drawn) | -8% (inactive)
19 | CCN(CC)CCCN1C(=O)c2oc3ccccc3c(=O)c2C1c1cccs1 (stereo not drawn) | 28% (active)
20 | COc1cc(OC)cc(C(=O)NC(=S)N2CCCCCC2)c1 | -12% (inactive)
21 | Nc1ccc2nc(-c3cccs3)[nH]c2c1 | -10% (inactive)
22 | CCCN(C(=O)c1ccco1)c1nnc(-c2ccncc2)s1 | 5% (active)
23 | CC1CC(OCC(O)C[N+]2(C)CCOCC2)CC(C)(C)C1 (stereo not drawn) | -13% (inactive)
24 | COc1ccc(CCNS(=O)(=O)c2csc(C(N)=O)c2)cc1OC | -14% (inactive)
25 | CC12CCC(C/C1=N\N=C1\NC(=O)/C(=C\c3ccc(Cl)cc3)S1)C2(C)C (stereo not drawn) | -3% (inactive)
26 | O=C(Nc1ccc(N2CCOCC2)cc1)c1ccc(S(=O)(=O)N2CCCCC2)cc1 | -10% (inactive)
27 | O=C(C1CCN(S(=O)(=O)c2cc(Cl)ccc2Cl)CC1)N1CCOCC1 | -16% (inactive)

Row | SMILES | activity increase over dofetilide control, less the hit threshold
28 | Fc1ccc(N2CCN(c3ccc4c(C(F)(F)F)cc(C(F)(F)F)nc4n3)CC2)cc1 | -8% (inactive)
29 | Cc1ccc(Cn2nnc3c(=O)n(CC(=O)N4CCCc5ccccc54)cnc32)cc1 | 2% (active)
30 | O=C(N/N=C/c1cc(Cl)ccc1O)c1ccccc1Br | -3% (inactive)
31 | O=[N+]([O-])c1ccc(CSc2nnc(SCc3ccc(Cl)cc3)s2)cc1 | 0% (inactive)
32 | Cc1ccc(NS(=O)(=O)c2cn(C)c(=O)n(C)c2=O)c(C)c1 | 0% (active)
33 | O=C(COc1ccccc1Cl)NC(=S)Nc1ccccc1N1CCCC1 | 15% (active)
34 | O=c1cc(O)c2sc(Nc3ccc(F)c(Cl)c3)nc2[nH]1 | -15% (inactive)
35 | Cc1ccc(-c2nc(CS(=O)(=O)CC(=O)NCCN3CCOCC3)c(C)o2)cc1 | -13% (inactive)
36 | CC(C)=CCCC1=CCC2C(=O)NNC(=O)C2C1 (stereo not drawn) | -11% (inactive)
37 | COc1cccc2sc(Nc3nnc(-c4cccs4)o3)nc12 | 52% (active)
38 | C=CCNC(=S)NC(=O)c1ccc(C)c(Br)c1 | -8% (inactive)
39 | C=CCc1cc(Cl)ccc1OCCOCCN(C)C | -19% (inactive)
40 | COc1ccc(CN(C)C(=O)c2cccc(NS(=O)(=O)c3ccccc3)c2)cc1F | -26% (inactive)
41 | CCOc1ccc(/C=C2\CCc3ccccc3C2=O)cc1 | -13% (inactive)
42 | Cc1ccc(CNC(=O)c2ccc(CNc3c(N4CCCC4)c(=O)c3=O)cc2)cc1 | -7% (inactive)
43 | COC(=O)c1sccc1NC(=S)N1CC(C)CC(C)C1 (stereo not drawn) | -15% (inactive)
44 | O=C(CCSc1ccc(Br)cc1)c1ccc(O)cc1 | 2% (active)
45 | CC1(C)Cc2c(sc(NC(=O)C(=O)N3CCCC3)c2C#N)CO1 | -2% (inactive)
46 | CNC(=S)Nc1sc2c(c1C(=O)OC)CCC2 | 17% (active)
47 | CCOc1ccc2nc(/N=C/c3nc(-c4ccccc4)oc3O)sc2c1 | 4% (active)
48 | CC(NC(=O)c1ccc(F)cc1)c1ccc2c(c1)CCCC2 (stereo not drawn) | -12% (inactive)
49 | COc1cc(-c2nnc(SCC(=O)O)n2-c2ccccc2)cc(OC)c1OC | -9% (inactive)
50 | CN(C(=O)CSc1ncnc2sc(-c3ccccc3)cc12)C1CCS(=O)(=O)C1 (stereo not drawn) | 82% (active)
51 | CCNC(=S)Nc1nc2c(cc1C(=O)OCC)CCCC2 | 2% (active)
52 | Cc1ccc(-n2nc3ccc(N)cc3n2)c(C)c1 | -28% (inactive)
53 | O=c1c(-c2ccccc2)[n+]([O-])c2ccccc2n1O | -10% (inactive)
